FMDV inh – antivirals against foot and mouth disease virus. AID 1159524. FMDV antiviral cell-based qHTS. Potency, µM (top dose mostly 57.9 µM), hits mostly inhibitors. 1.2% of 410,000 active; calls by dose curve; tested in HEK293T cells; further: read-out not given here; nearly all actives have a fitted effect of over 45% in size
FBPA Giardia inh – inhibitors of Giardia lamblia fructose-1,6-bisphosphate aldolase | A8B2U2 | purified Giardia FBPA | Potency, µM (top dose mostly 59.6 µM), most hits filed as inhibitors | 0.71% of 290,000 active | AID 2451; further: nearly all actives have a fitted effect of over 55% in size
Target sequence (A8B2U2 whole entry, looked up): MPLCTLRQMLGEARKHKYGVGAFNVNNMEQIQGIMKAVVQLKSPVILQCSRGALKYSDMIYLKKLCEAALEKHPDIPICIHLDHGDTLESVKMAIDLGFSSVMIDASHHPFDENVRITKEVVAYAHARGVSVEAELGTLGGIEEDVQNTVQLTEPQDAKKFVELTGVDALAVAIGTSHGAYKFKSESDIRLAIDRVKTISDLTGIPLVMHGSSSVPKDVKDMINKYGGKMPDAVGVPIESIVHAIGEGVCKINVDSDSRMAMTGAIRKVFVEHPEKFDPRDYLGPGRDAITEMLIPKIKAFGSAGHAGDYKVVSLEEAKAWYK
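40 nM FBPA preincubated 10 min at RT with compound (up to 57.5 uM final), then substrate plus GAPDH/TPI/NAD/arsenate coupling and diaphorase/resazurin added. Fluorescence read after 20 min at RT, 525/598 nm.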
Sm TGR block – inhibitors of Schistosoma mansoni thioredoxin glutathione reductase | purified TGR, DTNB reduction, TNB absorbance 405 nm | 3% of 360,000 active | Q962Y6 | Potency, µM (series often up to 114 µM), usual class: inhibitors; further: nearly all actives have a fitted effect of over 60% in size
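Kinetic colorimetric format: TGR-catalysed, NADPH-driven DTNB reduction monitored via TNB absorbance. Enzyme dispensed at 20 nM; compound exposure 15 min at room temperature before reaction start.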
HCMV antiviral – blocks human cytomegalovirus replication; 4.5% of 410,000 active; HFF cells, HCMV-luciferase reporter, 72 h; active compounds read low; activity change, negative = inhibition, % at 57.5 µM; AID 1259415; in the data active means activity change below about -60%; inconclusive means no clear call, values can overlap the other calls; inactive means above about -39%
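After 16 h attachment at 37C, HFF cells received test compound and HCMV-luciferase (1 PFU/cell); reporter luminescence read 72 h later, data normalized against buffer-only and known inhibitor Salinomycin.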
Tb PYK inh – inhibitors of Trypanosoma brucei pyruvate kinase. Potency, µM (titrated, usually from 76.8 µM), hits mostly inhibitors. TbPYK enzyme, Kinase-Glo Plus ATP luminescence, 45 min. 0.12% of 410,000 active; further: nearly all actives have a fitted effect of over 50% in size
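TbPYK + substrate in 50 mM TEA pH 7.2, 100 mM KCl, 10 mM MgCl2, 0.05% BSA, 0.01% Tween-20; cpd pinned; ADP 130 uM final; 45 min RT; Kinase-Glo Plus 10 min; luminescence endpoint.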
RE007 growth inh – less growth of the S. pombe RE007 Vpr strain. S. pombe RE007 Vpr strain, BacTiter-Glo ATP luminescence, 24 h. Potency, µM (highest dose often 92.2 µM), hits mostly inhibitors. 0.21% of 360,000 active. AID 651644; active means well fitted falling curve with a large enough effect; inconclusive means small, poorly fitted or top-dose-only effect; inactive means no such curve, though single readings can be large or run the other way; further: nearly all actives have a fitted effect of over 50% in size
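Fission yeast strain RE007, carrying one chromosomally integrated HIV-1 vpr copy, was seeded at OD 0.01 in PMG+AL medium with 23 nL pinned compound. After 24 h at 30 °C and 99% humidity, viability was read by BacTiter-Glo luminescence.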
A number is an active result; - = inactive; ? = inconclusive; . = not tested or not shown; + = active, no number; [ ] = another dose, or the depositor's remark. Rows were chosen to be rich in hits. Some 7.7% of all compounds tested hit in one or more screens of this group. Unless noted, the call rests on the fitted dose curve; in most records, active means well fitted curve in the direction sought with a large enough effect; inconclusive means small, poorly fitted or top-dose-only effect, or another doubt; inactive means no such curve, though single readings can be large; an effect the other way counts as inactive or inconclusive.

SMILES	FMDV inh	FBPA Giardia inh	Sm TGR block	HCMV antiviral	Tb PYK inh	RE007 growth inh
CSc1cccc(NC(=O)CSc2ncccc2C(=O)Oc2cccc([N+](=O)[O-])c2)c1	-	-	-	-	-	-
COc1ccc(C(=O)CCC(=O)NCCc2c[nH]c3ccccc23)cc1	-	-	-	-104	-	-
O=C(NC1CCCCC1)C1COc2ccccc2O1 (configuration not stated)	-	.	28µM	-	-	-
CCOc1ccc(CNC(=O)C2CCCN(c3nn4cc(-c5ccc(F)cc5)nc4s3)C2)cc1 (configuration not stated)	-	.	-	+	-[15.4 µM]	.
CC1CCn2c(nc3cc(C(=O)NCc4ccccc4)ccc32)C1 (configuration not stated)	-	.	-	-	-	.
CCCC(=O)N1CCN(c2ccc(C(=O)c3ccc(OC)c(Br)c3)cc2F)CC1	.	-	-	.	.	.
Nc1ccc(O)cc1C(=O)OCC(=O)c1ccc(C2CCCCC2)cc1	?	-	-	-95	-	-
CCc1cc(=O)oc2c(C)c(OS(C)(=O)=O)ccc12	-	.	.	-	-	-
Cc1cccc(N2CCN(C(=O)c3ccc4nccnc4c3)CC2C)c1 (configuration not stated)	-	.	.	-	-	-
CN(C)c1ccc(CNC(=O)c2ccc3nc(CCc4ccccc4)oc3c2)cc1	-	.	-	-	-	.
Cc1c(C(=O)NCc2ccccc2)sc2nc3n(c(=O)c12)CCC3	-	.	-	-	-	.
C=CCc1cccc(/C=N/NC(=O)C[n+]2ccccc2)c1O	-	-	-	.	-	-
CC(=O)N1CCc2ccc(C(=O)CN3CCN(c4cccc(C)c4C)CC3)cc21	.	-	?	.	.	.
COc1ccc(N(CC(=O)Nc2cc(C)ccc2C)S(=O)(=O)c2ccc(OC)c(OC)c2)cc1	?	.	-	-	-	.
Cc1ccc(C(C)C)c(OCC(=O)Nc2ccccc2N2CCN(C)CC2)c1	31.6µM	-	-	-73.7	-	-
CC(C)Oc1ccc(-c2nc(NCC3CCCO3)c3ccccc3n2)cc1 (configuration not stated)	?	-	-	-78	-	-
C=CCNC(=S)Nc1ccc(OC(=O)Nc2ccc(Cl)c(Cl)c2)cc1	-	?	35.5µM	-	-	.
Cc1ccc(Cl)cc1N1CCN(C(=O)C2CCCN(Cc3nc(-c4cccc(Cl)c4)oc3C)C2)CC1 (configuration not stated)	?	.	-	-69.2	-	.
C(=N\Nc1nc2ccccc2[nH]1)/c1cccs1	-	-	-	-	-	-
CCCCn1c(-c2csc3c2CCC(C)C3)n[nH]c1=S (configuration not stated)	-	-	-	-60.9	?	-
CC(C)N(C(=O)COC(=O)c1ccccc1C(=O)c1ccc(Cl)c([N+](=O)[O-])c1)C(C)C	?	-	-	-	-	-
O=C(Nc1ccc2[nH]c(=O)[nH]c2c1)c1ccc([N+](=O)[O-])o1	-	.	39.8µM	-	-	-
Cc1ccc2cc(C#N)c(NCCNC(=S)NCCCN(C)C)nc2c1C	-	-	-	-	-	-
O=[N+]([O-])c1ccc(-[n+]2ccc3ccccc3c2)c([N+](=O)[O-])c1	28µM	.	1.8µM	-	-	-
Cc1cc(-c2ccnc(-n3ncc(C(=O)N4CCCCC4c4cccnc4)c3C3CC3)n2)c(C)s1 (configuration not stated)	-	.	.	.	.	.
SMILES	FMDV inh	FBPA Giardia inh	Sm TGR block	HCMV antiviral	Tb PYK inh	RE007 growth inh
CCc1nc2ccccc2c(C(=O)OCC(=O)Nc2ccc(S(=O)(=O)N3CCOCC3)cc2)c1C	?	-	-	-	-	-
Cn1cnnc1Sc1nc([N+](=O)[O-])nn1C	-	-	-	-	-	-
Cn1c(SCC(=O)N2CCN(S(=O)(=O)c3ccc(Cl)cc3)CC2)nc2ccccc21	?	-	-	-	-	-
Cc1cccc(NC(=O)C(=O)NCC(c2ccc3c(c2)OCO3)N2CCOCC2)c1C (configuration not stated)	-	.	-	-	-	.
C=CCc1cccc(/C=N/NC(=O)CCCNc2ccc(C)cc2)c1O	-	-	-	-	-	.
COc1cccc(NC(=O)N(Cc2cn(C)c3ccccc23)C2CCCCC2)c1	-	.	?	-104	-	.
CC(=O)c1ccc(-n2c(CCC(=O)O)ccc2-c2ccc(C)cc2)cc1	-	-	18µM	.	-	-
O=C1c2ccccc2C(=O)N1SC1CCCCC1	?	-	45µM	-	?	45µM
Cc1ccc(N/C(N)=N/c2nc(C)cc(C)n2)cc1	-	-	-	-	-	-
Cc1ccc(CCNC(=O)C2CCN(Cc3nc(-c4ccccc4C)oc3C)CC2)cc1	?	.	-	-	-	.
O=C(N=C1c2ccccc2CN1c1ccc(F)c(F)c1)c1cccnc1	-	-	45µM	?	-	-
Cn1nnnc1SCCNCc1ccc(OCc2ccc(Cl)cc2)cc1	-	.	-	-	-	.
O=C(c1cc2c(s1)-c1ccccc1S(=O)(=O)C2)N1CCN(Cc2ccccc2)CC1	20µM	-	-	-74	-	-
CC(C)OC(=O)C(C(=O)OC(C)C)=C1SC=CS1	.	.	.	.	-	.
COc1cc(/C=C2\SC(=Nc3ccccc3OC)NC2=O)ccc1O	-	-	-	-	-	-
C#CCOCCOCCOCCNc1nc(N2CCN(C(=O)CCCCCCCCCCNC(=O)[C@H](CCCCN)n3cc(C)nn3)CC2)nc(N2CCN(C(=O)CCCCCCCCCCNC(=O)[C@@H]([C@H](C)CC)n3cc(CCCCCN)nn3)CC2)n1	.	.	25µM	.	.	.
CC(=O)c1ccc(S(=O)(=O)NCc2ccc(C(=O)NCC(c3ccccc3)N(C)C)cc2)cc1 (configuration not stated)	-	-	14µM	-	-	-
COc1cccc(CNC(=O)c2cc(C)nc3c2c(C)nn3-c2ccc(C)cc2)c1	-	.	-	-	-	.
O=S(=O)(NCc1ccco1)c1ccc2c(c1)Cc1ccccc1-2	-	-	7.9µM	-	-	-
COc1ccccc1/C=C/C(C)=O	?	-	-	?	-	-
O=c1c(-c2cccc(Cl)c2)nc2cncnc2n1Cc1ccccc1Cl	-	-	.	.	-	.
CCN(c1cccc(C)c1)S(=O)(=O)c1ccc2c(c1)N(C(C)=O)CCS2	-	.	-	-69.6	-	-
CCc1ccc(Nc2nc(-c3cc4cccc(OC)c4oc3=O)c(CC)s2)cc1	-	.	-	?	-	.
CN(CCC#N)C(=O)COC(=O)c1ccccc1C(=O)c1ccc(Cl)c([N+](=O)[O-])c1	?	-	12.6µM	-97.4	-	-

Compound activity as filed in PubChem.
